Laboratory results from PubChem BioAssay AID2284066 (EPA ToxCast).
The source made the active and inactive calls. Rule for the calls: active = hit-call score of the fitted dose curve at least 0.9, where 1 is the maximum; inactive = score below 0.9.

The compounds below were run against Tyrosine-protein kinase Fyn (Homo sapiens) (UniProt P06241) (assay: ERF_FR_ENZ_hFYN: Eurofins (ERF) Enzymatic Radiometric [Km ATP] KinaseProfiler LeadHunter Assay for human Fyn Tyrosine Kinase).
Protocol: ERF_FR_ENZ_hFYN is a biochemical, single-readout assay that uses extracted gene-proteins in a cell-free assay. Measurements were taken 1 hour after chemical dosing in a 96-well plate. See Fyn Human TK Kinase Enzymatic HTRF Assay [Km ATP], Cerep.ERF_FR_ENZ_hFYN is an assay component calculated from the ERF_FR_ENZ_hFYN assay. It is designed to measure enzyme activity using a type of enzyme reporter as detected by fluorescence intensity with HTRF technology.Data from the assay component ERF_FR_ENZ_hFYN was analyzed at the assay endpoint, ERF_FR_ENZ_hFYN, in the positive analysis fitting direction relative to DMSO as the negative control and baseline of activity. Using a type of enzyme reporter, loss-of-signal activity can be used to understand changes in enzymatic activity as they relate to gene FYN. To generalize the intended target to other relatable targets, this assay endpoint is annotated to the kinase intended target family, where the subfamily is non-receptor tyrosine […].
Fyn (h) is incubated with 50 mM Tris pH 7.5, 0.1 mM EGTA, 0.1 mM Na3VO4, 250 uM […] (Cdc2 peptide), 10 mM MgAcetate and [gamma-33P]-ATP (specific activity and concentration as required). The reaction is initiated by the addition of the Mg/ATP mix. After incubation for 40 minutes at room temperature, the reaction is stopped by the addition of phosphoric acid to a concentration of 0.5%. […]

Tyrosine-protein kinase Fyn (Homo sapiens), sequence (P06241 whole entry, looked up): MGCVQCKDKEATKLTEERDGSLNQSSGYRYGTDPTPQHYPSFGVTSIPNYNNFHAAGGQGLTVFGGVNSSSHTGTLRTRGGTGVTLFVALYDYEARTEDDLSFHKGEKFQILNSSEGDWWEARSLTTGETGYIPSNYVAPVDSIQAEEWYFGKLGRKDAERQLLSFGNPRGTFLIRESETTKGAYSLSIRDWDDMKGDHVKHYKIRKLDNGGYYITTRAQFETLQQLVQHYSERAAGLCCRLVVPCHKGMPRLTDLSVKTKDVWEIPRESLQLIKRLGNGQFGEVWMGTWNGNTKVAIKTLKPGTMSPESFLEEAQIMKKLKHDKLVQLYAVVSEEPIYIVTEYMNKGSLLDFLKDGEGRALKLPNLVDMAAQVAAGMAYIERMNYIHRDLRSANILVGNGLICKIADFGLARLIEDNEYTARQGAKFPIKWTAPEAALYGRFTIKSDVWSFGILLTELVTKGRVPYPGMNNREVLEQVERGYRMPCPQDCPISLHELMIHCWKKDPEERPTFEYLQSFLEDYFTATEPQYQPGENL

SMILES | AC50
O=C(/C=C/c1ccc(O)cc1)CC(=O)/C=C/c1ccc(O)cc1 | 0.992 µM (active)
